Test results: PubChem BioAssay (NCATS)
Values joined by “and” are separate entries in the source; they are usually repeats but may differ in a detail not shown here. Identical values can stand only once. Inconclusive results are not listed. Entries that show only a call come without a potency. Active and inactive are the calls of the source. Unless noted, the call rests on the fitted dose curve; in most records, active means well fitted curve in the direction sought with a large enough effect; inconclusive means small, poorly fitted or top-dose-only effect, or another doubt; inactive means no such curve, though single readings can be large; an effect the other way counts as inactive or inconclusive.

What was measured:
[1] = NCATS anti-infectives library activity on HEK293 viability as a counter-qHTS vs the C. elegans viability qHTS (AID 1745854)
Outline: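 Cytotoxicity counter-screen to a worm viability qHTS: CellTiter-Glo luminescence read 10 min after reagent addition. Compounds (final up to 41.7 uM, a 1:5 dilution series) incubated 24 hr at 37C with 1,500 HEK293 cells per well; digitonin control.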

[2] = qHTS profiling of the MIPE4 collection as inhibitors of Plasmodium falciparum (HB3) proliferation (AID 743347; call rule not given here); settings: P. falciparum HB3 in erythrocytes, SYBR Green DNA, 72 h; at 28.5 µM (top of the series)
Outline: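 Parasite DNA was quantified by SYBR Green I fluorescence (ex 485, em 535 nm) after overnight lysis in saponin/Triton buffer at room temperature. Cultures at 0.3% parasitemia and 2.5% hematocrit were first exposed to compound for 72 h at 37 C; signals were normalised to artemisinin (0.29 uM) and vehicle wells.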

[3] = molecular target: Transient receptor potential cation channel subfamily V member 1 (Homo sapiens) (UniProt Q8NER1); test: HTS Assay for Compounds that Act as Enhancers of the Vanilloid Receptor 1 (AID 488979)
Outline: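 TRPV1 cells loaded with Fluo-8 calcium dye; compound added and Ca2+ signal (ex 480/em 520 nm) followed 3 min, then capsaicin at EC20 added and read 2 more min to detect enhancement.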

[4] = molecular target: Thyrotropin receptor (Homo sapiens) (UniProt P16473); test: qHTS Assay for Antagonists of the Thyroid Stimulating Hormone Receptor (AID 488980)
Outline: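 Readout is cAMP by HTRF competition between cellular cAMP and cAMP-d2 for a cryptate-labelled antibody. Antagonism was assessed in TSHR-transfected HEK293 cells stimulated with 4 nM TSH (EC80, final) in the presence of RO 20-1724.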

[5] = molecular target: Thyrotropin-releasing hormone receptor (Homo sapiens) (UniProt P34981); test: qHTS for Small Molecule Agonists and Allosteric Enhancers of Human TRH Receptor: Validation Screen for Agonists (AID 493127;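 active means calcium activation more than 3 SD above the typical response in the agonist read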;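 further: intracellular calcium rise by fluo-8 fluorescence before TRH EC20 addition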); settings: TRH receptor agonist cell assay; at 2 µM; stronger effect = higher value
Outline: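 Compound-evoked intracellular calcium release in fluo-8-loaded TRHR cells, read kinetically on FDSS (Ex 480/Em 530, 1 s/cycle) after 23 nL pintool transfer. Agonist phase preceded 10 nM TRH EC20 addition.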

[6] = molecular target: Galactokinase (Homo sapiens) (UniProt P51570); test: qHTS Validation Assay for Inhibitors of Human Galactokinase (GALK) (AID 493189)
Outline: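 5 nM GALK / 100 uM galactose / 35 uM ATP, 20 mM HEPES pH8.0, 5 mM MgCl2, 60 mM NaCl, 1 mM DTT, 0.01% BSA (final). RT 1 h; Kinase-Glo Plus luminescence.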

[7] = Validation screen for small molecules that induce DNA re-replication in SW480 colon adenocarcinoma cells (AID 504364)
Outline: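 Image-based DNA content read-out: Hoechst stain 40 min, total nuclear fluorescence intensity (ex 405 nm, em 500-530 nm) after 48 h compound exposure of 250 SW480 cells/well at 37 C, 5% CO2, versus DMSO vehicle.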

[8] = molecular target: Peroxisome proliferator-activated receptor gamma (Homo sapiens) (UniProt P37231); test: qHTS assay for small molecule agonists of peroxisome proliferator-activated receptor gamma signaling (AID 588536; active means well fitted curve in the direction sought with a large enough effect in the signal ratio, with a control signal flat, not every such curve was filed as active; the % refers to the signal ratio)
Outline: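 Beta-lactamase reporter read-out: CCF4 fluorescence (ex 405, em 460/530 nm) after 2 h at RT. HEK293 GeneBLAzer cells were treated for 16 h at 37 C. Hill fits gave EC50 and efficacy versus 2 uM rosiglitazone (100%) and DMSO (0%).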

[9] = molecular target: Peroxisome proliferator-activated receptor gamma (Homo sapiens) (UniProt P37231); test: qHTS assay for small molecule antagonists of peroxisome proliferator-activated receptor gamma signaling (AID 588537; active means well fitted inhibition curve with a large enough effect in the signal ratio, with a control signal flat, not every such curve was filed as active; the % refers to the signal ratio;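 further: reporter cells co-stimulated with 50 nM rosiglitazone agonist during compound treatment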)
Outline: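 Fluorescence at 460 and 530 nm (405 nm excitation) reported beta-lactamase cleavage of CCF4 after 2 h room-temperature loading. HEK293 reporter cells in 1% charcoal/dextran-treated FBS had received compound and rosiglitazone for 16 h.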

[10] = molecular target: Thyroid hormone receptor beta (Homo sapiens) (UniProt P10828); test: qHTS assay for small molecule agonists of thyroid hormone receptor beta signaling (AID 588545; calls by dose curve)
Outline: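 Agonist-mode beta-lactamase reporter assay, HEK 293 cells, 2% charcoal/dextran FBS; cells plated 4 hrs, compound 18 hrs at 37 C, CCF4 2 hrs RT. Normalized to 10 nM T3 (100%) and DMSO (0%); Hill fit gives EC50, efficacy.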

[11] = qHTS assay for small molecule antagonists of retinoid X receptor alpha signaling (AID 588546; active means well fitted inhibition curve with a large enough effect in the signal ratio, with a control signal flat, not every such curve was filed as active; the % refers to the signal ratio;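 further: cells stimulated with 9-cis-retinoic acid as agonist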); settings: HEK293T RXRa-UAS-bla, beta-lactamase ratio, antagonist mode; measured here: W530 green channel, cytotoxicity proxy
Outline: (§1)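 Beta-lactamase reporter inhibition, read as CCF4 fluorescence ratio (ex 405, em 460/530 nm) after 2 h at RT. HEK293T UAS-bla cells, 2500/well, were stimulated with 9-cis-RA at 500 or 100 nM final alongside test compound for 18 h at 37 C.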

[12] = molecular target: Retinoic acid receptor RXR-alpha (Homo sapiens) (UniProt P19793); test: as above; settings: HEK293T RXRa-UAS-bla, beta-lactamase ratio, antagonist mode
Outline: as §1

[13] = qHTS assay for small molecule activators of the p53 signaling pathway (AID 651743; active means well fitted activation curve with a large enough effect in the signal ratio, not every such curve was filed as active; the % refers to the signal ratio); settings: HCT-116 p53RE-bla, beta-lactamase FRET ratio, 16 h; stronger effect = higher value
Outline: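 Following 16 hours of compound exposure at 37 C, HCT-116 cells bearing the p53RE-bla reporter were loaded with LiveBLAzer B/G FRET substrate for 2 hours at room temperature and fluorescence intensity was recorded.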

[14] = qHTS assay for environmental chemicals that activate the Aryl hydrocarbon Receptor (AhR) signaling pathway (AID 651777); settings: 1A2-DRE human hepatoma cells, luciferase, 24 h; stronger effect = higher value; further: nearly all actives have a fitted effect of over 15% in size
Outline: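 Human hepatoma 1A2-DRE cells, stably carrying a dioxin response element and CYP1A2 promoter driving luciferase, were exposed to compounds for 24 hr at 37 C and 5% CO2. Luciferase signal was then read after 30 min One-Glo at room temperature.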

[15] = molecular target: Peroxisome proliferator-activated receptor alpha (Homo sapiens) (UniProt Q07869); test: qHTS assay for small molecule agonists of the peroxisome proliferator-activated receptor alpha (PPARalpha) signaling pathway (AID 651778); settings: PathHunter PPARalpha complementation, chemiluminescence, 6 h; stronger effect = higher value
Outline: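 Enzyme-fragment complementation assay in which ligand-bound PPARalpha translocates and forms an active enzyme that generates chemiluminescence. Cells were plated overnight, exposed to compound for 6 hr at 37 C, and then given detection reagent for 60 min at room temperature.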

[16] = qHTS assay for small molecule agonists of the antioxidant response element (ARE) signaling pathway measured by Nrf2-dependant transcriptional activity - cell viability counter screen (AID 720653; active means well fitted curve in the direction sought with a large enough effect in the repeat runs; an effect the other way counts as inactive or inconclusive); settings: ARE-bla HepG2 viability, CellTiter-Glo ATP luminescence, 16 h; max response: stronger effect = lower value
Outline: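 ARE-bla HepG2 cells treated with compounds for 16 h at 37C; this counter screen measures viability as intracellular ATP by CellTiter-Glo luminescence after 30 min at room temperature.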

[17] = qHTS assay for cell viability of HEK293 cells (AID 743288); settings: ATP luminescence (CellTiter-Glo), 18 h; max response: stronger effect = lower value; further: nearly all actives have a fitted effect of over 50% in size
Outline: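 Viable-cell counts were inferred from luciferase-based ATP content in HEK293 cells seeded at 2,000/well, pre-incubated ≥5 h, then dosed with DMSO-solubilised compounds for 18 h at 37 C.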

[18] = qHTS assay for cell viability of the p53RE-bla HCT-116 cell line (AID 743292); further: nearly all actives have a fitted effect of over 55% in size
Outline: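 CellSensor p53RE-bla HCT-116 cells, 4,000/well, preincubated 5 h at 37 C, then exposed to compounds in DMSO for 16 h at 37 C. Viability read as CellTiter-Glo luminescence (intracellular ATP) after 30 min at room temperature.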

[19] = molecular target: Luciferin 4-monooxygenase (Photinus pyralis) (UniProt P08659); test: Biochemical firefly luciferase enzyme assay for NPC (AID 624030);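 further: purified P. pyralis luciferase at 10 nM with luciferin and ATP substrate; nearly all actives have a fitted effect of over 70% in size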
Outline: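 Purified P. pyralis luciferase at 10 nM in 50 mM Tris Acetate (final), luminescence read within 5 minutes of enzyme addition to compounds. Activity normalised to PTC124 versus DMSO; concentration-response curves classed by r2, magnitude and activity.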

[20] = qHTS profiling for inhibitors of Plasmodium falciparum proliferation (AID 504749); further: nearly all actives have a fitted effect of over 60% in size; settings: P. falciparum in erythrocytes, SYBR Green DNA, 72 h, at 28.7 µM (top of the series)
Outline: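 Each compound contacts P. falciparum-infected red blood cells for 72 h at 37 C; lysis buffer (Tris, EDTA, saponin, Triton X, SYBR Green I) is added and fluorescence measured next morning; values normalized to controls.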

Thyroid hormone receptor beta (Homo sapiens), sequence (P10828 whole entry, looked up): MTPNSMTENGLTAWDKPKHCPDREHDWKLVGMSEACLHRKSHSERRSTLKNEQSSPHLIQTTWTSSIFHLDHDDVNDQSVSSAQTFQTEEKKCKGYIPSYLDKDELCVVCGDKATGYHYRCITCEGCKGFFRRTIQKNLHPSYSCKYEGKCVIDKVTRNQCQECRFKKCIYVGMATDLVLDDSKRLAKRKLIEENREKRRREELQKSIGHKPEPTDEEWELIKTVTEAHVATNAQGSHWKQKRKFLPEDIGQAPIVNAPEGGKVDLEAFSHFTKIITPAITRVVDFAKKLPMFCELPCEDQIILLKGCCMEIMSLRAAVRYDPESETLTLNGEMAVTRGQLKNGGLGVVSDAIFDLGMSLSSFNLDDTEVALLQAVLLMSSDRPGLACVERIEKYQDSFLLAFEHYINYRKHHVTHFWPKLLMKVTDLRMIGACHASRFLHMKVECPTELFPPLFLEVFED
Peroxisome proliferator-activated receptor alpha (Homo sapiens), sequence (Q07869 whole entry, looked up, the tested form may be a part): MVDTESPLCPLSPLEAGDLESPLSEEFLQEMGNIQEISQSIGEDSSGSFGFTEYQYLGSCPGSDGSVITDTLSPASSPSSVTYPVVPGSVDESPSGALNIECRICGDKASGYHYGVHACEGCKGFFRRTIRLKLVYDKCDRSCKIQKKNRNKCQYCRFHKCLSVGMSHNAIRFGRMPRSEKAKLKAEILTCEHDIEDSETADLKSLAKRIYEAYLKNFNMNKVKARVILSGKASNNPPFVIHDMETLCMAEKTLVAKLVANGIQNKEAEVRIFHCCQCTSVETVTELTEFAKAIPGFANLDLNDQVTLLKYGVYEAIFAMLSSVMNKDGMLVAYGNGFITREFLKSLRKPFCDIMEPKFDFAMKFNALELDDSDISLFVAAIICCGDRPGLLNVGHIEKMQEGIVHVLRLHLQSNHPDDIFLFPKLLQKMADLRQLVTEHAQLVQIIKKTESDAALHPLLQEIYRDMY
Peroxisome proliferator-activated receptor gamma (Homo sapiens), sequence (P37231 whole entry, looked up): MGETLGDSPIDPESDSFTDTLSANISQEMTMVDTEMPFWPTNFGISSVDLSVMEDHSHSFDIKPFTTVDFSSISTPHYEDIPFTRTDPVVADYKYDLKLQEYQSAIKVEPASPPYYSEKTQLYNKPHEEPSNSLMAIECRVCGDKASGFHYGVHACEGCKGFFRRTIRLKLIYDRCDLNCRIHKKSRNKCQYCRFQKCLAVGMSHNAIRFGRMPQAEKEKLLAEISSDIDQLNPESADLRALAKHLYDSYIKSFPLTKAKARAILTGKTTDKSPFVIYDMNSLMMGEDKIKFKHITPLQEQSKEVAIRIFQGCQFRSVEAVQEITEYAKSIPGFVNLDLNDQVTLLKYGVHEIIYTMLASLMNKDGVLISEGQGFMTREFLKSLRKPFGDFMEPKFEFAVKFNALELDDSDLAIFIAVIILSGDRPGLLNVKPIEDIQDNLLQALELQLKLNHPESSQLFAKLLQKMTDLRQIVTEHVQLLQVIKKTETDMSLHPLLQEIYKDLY
Transient receptor potential cation channel subfamily V member 1 (Homo sapiens), sequence (Q8NER1 whole entry, looked up): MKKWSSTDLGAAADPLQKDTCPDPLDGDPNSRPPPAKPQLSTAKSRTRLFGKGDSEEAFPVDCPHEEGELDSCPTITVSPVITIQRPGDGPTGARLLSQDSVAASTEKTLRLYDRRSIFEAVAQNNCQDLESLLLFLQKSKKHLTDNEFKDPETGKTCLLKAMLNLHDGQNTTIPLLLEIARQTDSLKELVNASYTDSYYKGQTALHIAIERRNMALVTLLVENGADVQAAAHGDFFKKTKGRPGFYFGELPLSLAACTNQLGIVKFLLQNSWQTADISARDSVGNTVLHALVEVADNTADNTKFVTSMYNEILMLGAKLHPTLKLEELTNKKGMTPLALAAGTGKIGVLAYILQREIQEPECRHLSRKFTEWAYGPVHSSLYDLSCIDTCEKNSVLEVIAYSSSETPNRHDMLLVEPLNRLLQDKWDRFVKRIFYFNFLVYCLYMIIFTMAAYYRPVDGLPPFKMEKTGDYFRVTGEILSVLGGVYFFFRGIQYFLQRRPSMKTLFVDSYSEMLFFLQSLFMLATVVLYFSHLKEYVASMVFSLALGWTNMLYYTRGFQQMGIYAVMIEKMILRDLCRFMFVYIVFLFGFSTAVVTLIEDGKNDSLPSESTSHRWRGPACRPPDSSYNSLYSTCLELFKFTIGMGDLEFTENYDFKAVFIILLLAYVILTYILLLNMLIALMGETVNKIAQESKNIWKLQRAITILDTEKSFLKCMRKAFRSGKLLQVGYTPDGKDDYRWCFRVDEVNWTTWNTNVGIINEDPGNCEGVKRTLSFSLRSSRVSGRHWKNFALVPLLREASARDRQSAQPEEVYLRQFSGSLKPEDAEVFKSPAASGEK
Retinoic acid receptor RXR-alpha (Homo sapiens), sequence (P19793 whole entry, looked up): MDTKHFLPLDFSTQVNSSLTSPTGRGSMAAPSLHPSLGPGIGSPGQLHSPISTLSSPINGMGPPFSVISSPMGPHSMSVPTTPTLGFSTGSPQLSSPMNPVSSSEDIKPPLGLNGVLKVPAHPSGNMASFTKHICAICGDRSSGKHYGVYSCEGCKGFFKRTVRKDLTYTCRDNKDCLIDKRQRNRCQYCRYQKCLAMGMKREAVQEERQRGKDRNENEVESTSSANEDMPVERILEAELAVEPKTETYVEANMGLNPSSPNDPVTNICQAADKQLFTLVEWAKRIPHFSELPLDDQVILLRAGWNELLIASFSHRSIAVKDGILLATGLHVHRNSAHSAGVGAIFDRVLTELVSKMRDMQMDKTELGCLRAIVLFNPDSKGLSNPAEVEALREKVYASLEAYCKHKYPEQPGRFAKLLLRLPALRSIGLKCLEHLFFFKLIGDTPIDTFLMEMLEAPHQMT
Galactokinase (Homo sapiens), sequence (P51570 whole entry, looked up): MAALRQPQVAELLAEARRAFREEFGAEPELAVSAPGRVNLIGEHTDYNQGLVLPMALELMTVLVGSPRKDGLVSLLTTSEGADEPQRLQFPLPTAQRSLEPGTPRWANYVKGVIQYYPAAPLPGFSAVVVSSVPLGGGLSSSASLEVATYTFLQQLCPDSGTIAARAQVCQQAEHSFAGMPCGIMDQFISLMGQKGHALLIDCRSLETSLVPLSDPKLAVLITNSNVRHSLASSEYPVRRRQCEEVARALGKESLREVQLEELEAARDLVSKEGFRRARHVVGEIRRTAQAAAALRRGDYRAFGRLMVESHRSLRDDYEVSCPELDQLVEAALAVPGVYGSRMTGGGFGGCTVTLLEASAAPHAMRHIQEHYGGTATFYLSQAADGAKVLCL
Thyrotropin-releasing hormone receptor (Homo sapiens), sequence (P34981 whole entry, looked up): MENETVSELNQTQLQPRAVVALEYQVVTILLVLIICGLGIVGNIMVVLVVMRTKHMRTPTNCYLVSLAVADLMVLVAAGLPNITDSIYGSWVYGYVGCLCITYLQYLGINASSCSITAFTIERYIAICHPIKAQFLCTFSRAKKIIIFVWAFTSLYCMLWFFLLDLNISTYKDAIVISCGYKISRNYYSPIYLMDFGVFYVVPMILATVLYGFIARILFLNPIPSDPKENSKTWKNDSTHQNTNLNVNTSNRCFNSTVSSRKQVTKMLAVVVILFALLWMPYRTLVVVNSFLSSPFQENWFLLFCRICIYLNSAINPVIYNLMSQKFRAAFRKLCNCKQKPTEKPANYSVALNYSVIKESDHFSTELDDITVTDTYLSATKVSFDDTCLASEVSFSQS
Thyrotropin receptor (Homo sapiens), sequence (P16473 whole entry, looked up): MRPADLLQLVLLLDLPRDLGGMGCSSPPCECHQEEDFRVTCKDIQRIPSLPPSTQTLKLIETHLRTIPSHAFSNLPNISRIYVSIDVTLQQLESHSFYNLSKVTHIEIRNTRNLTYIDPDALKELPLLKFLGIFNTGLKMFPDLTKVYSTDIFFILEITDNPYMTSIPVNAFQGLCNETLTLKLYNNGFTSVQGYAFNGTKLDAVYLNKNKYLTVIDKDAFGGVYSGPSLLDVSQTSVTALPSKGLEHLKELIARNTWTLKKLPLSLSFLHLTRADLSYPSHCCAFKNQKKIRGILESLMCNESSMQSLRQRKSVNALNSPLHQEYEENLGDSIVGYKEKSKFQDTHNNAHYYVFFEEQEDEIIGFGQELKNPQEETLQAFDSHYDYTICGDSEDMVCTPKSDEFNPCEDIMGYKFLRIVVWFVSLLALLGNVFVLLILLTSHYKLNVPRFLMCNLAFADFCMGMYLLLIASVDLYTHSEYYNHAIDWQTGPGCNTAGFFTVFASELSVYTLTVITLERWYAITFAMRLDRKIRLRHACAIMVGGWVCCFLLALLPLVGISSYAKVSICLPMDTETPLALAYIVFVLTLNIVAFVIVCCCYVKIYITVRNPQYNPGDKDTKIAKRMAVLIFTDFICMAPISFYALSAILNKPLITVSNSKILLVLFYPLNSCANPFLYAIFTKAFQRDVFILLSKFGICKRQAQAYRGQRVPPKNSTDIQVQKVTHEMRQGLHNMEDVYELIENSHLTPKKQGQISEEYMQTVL
Luciferin 4-monooxygenase (Photinus pyralis), sequence (P08659 whole entry, looked up): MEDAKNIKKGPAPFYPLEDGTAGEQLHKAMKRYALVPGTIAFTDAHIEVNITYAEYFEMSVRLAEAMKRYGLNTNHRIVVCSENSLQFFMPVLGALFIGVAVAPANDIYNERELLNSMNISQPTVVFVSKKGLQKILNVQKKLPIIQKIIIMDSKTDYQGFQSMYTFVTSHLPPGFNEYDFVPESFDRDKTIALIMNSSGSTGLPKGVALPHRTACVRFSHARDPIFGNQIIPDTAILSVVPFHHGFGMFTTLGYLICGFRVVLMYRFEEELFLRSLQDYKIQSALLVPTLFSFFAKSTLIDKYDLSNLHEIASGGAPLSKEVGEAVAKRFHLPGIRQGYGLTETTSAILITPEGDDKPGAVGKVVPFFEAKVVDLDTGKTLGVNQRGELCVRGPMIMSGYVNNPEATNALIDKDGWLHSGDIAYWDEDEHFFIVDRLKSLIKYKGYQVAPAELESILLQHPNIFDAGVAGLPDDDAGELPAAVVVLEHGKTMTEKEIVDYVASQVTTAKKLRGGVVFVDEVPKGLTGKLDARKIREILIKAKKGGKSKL

Q: For `OCCOCCN1CCN(Cc2cccc(Oc3ccccc3)c2)CC1`, which outcome [1] is on record?
A: inactive

Q: With `CN[C@@H]1[C@H](O)[C@H](O[C@@H]2[C@H](O)[C@@H](O[C@H]3O[C@H]([C@@H](C)NC)CC[C@H]3N)[C@@H](N)C[C@H]2N)OC[C@]1(C)O` as the compound, how does the growth, % of control [2] read?
A: 107%

Q: With `NCCNS(=O)(=O)c1cccc2cnccc12` as the compound, how does the outcome [3] read?
A: inactive

Q: What about the outcome [4] of the same compound?
A: inactive

Q: What about the activation [5] of the same compound?
A: -0.5% (inactive)

Q: What about the outcome [6] of the same compound?
A: inactive

Q: What about the outcome [7] of the same compound?
A: inactive

Q: Which outcome [8] does the source give for `CC(C)=CCC/C(C)=C/CC/C(C)=C/CO` here?
A: inactive

Q: What about the outcome [9] of the same compound?
A: inactive

Q: And the outcome [10]?
A: inactive

Q: And the max response [11]?
A: -7.11%

Q: What about the max response [12] of the same compound?
A: 5.64% (inactive)

Q: And the activation [13]?
A: 1.11% (inactive)

Q: And the activation [14]?
A: 1.51% (inactive)

Q: And the max response [15]?
A: 2.41% (inactive)

Q: And the max response [16]?
A: -6.95% (inactive)

Q: What about the max response [17] of the same compound?
A: -6.29% (inactive)

Q: And the Potency [18]?
A: inactive

Q: For `C[N+](C)(C)CCC(=O)c1cccc2ccccc12`, which outcome [3] is on record?
A: inactive

Q: What about the outcome [4] of the same compound?
A: inactive

Q: And the activation [5]?
A: 3.69% (inactive)

Q: What about the outcome [6] of the same compound?
A: inactive

Q: And the outcome [7]?
A: inactive

Q: For `OCc1cc([C@@H](O)CNCCCCCCOCCCCc2ccccc2)ccc1O`, which Potency [19] is on record?
A: inactive

Q: What does the source list for `CC(=O)[C@H]1[C@H](C#N)C[C@H]2[C@@H]3CC=C4C[C@@H](O)CC[C@]4(C)[C@H]3CC[C@@]21C`?
A: outcome [8]: inactive; outcome [9]: inactive; outcome [10]: inactive; max response [11]: 9.02%; max response [12]: -3.98% (inactive); activation [13]: 0.753% (inactive) and -1.56% (inactive); activation [14]: -1.23% (inactive) and 0.356% (inactive); max response [15]: -0.257% (inactive) and 0.0087% (inactive); max response [16]: -9.55% (inactive) and -3.25% (inactive); max response [17]: -20.6% (inactive) and -13.5% (inactive); Potency [18]: inactive

Q: With `C/C=C1\C2C=C(C)CC1(N)c1ccc(=O)[nH]c1C2` (stereo not drawn) as the compound, how does the Potency [19] read?
A: inactive

Q: And the activity, negative = inhibition ([20]; parasite line A)?
A: -3.71% (inactive)

Q: What about the activity, negative = inhibition ([20]; parasite line B) of the same compound?
A: 0.727% (inactive)
